Laboratory results taken from the supplement of paper PMC10681739.
In all, about 2,700 sequences were measured (“arbitrary fluorescence units”: median about 4,100, highest 2% from about 54,000 on). The full list was thinned out, with the highest values kept by preference.

The sequences below were run against T1, ETS1 (UniProt P14921) (assay: ETS1 binding intensity (PBM fluorescence) (arbitrary fluorescence units); higher = stronger binding). Conditions: ETS1 concentration 10 nM.
T1 sequence: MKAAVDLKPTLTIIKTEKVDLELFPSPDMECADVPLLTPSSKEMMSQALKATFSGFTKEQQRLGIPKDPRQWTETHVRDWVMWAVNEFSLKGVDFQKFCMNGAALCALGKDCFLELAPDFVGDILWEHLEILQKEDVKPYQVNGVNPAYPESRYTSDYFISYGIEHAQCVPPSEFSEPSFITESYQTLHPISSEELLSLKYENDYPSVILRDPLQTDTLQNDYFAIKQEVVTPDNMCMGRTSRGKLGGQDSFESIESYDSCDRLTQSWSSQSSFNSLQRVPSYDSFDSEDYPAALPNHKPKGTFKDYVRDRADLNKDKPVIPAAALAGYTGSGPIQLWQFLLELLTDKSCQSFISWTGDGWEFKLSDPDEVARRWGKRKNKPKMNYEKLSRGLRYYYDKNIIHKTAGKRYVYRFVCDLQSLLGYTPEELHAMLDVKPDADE
Protocol: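 gcPBM on wild-type 36-bp genomic probes with two neighbouring ETS1 sites (4-24 bp apart). Recombinant human ETS1 (10 nM) was detected with anti-ETS1 antibody fluorescence. Values are medians over 3 replicate spots. The probes sit in constant array flanks that are not printed.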
CACCACTTCCTGTTTCTGAGTCATCAGGAAGGTAAT showed an ETS1 binding intensity of 58900.
For AGACTTCCGTTCTGGCTCTCACTCTAGTTTCCTGGT, the ETS1 binding intensity was 67500.
CTTCCCTGGTAACATCCGGCATCCTGGGGCTGCCAA was tested, and the ETS1 binding intensity was 18800.
Sequence GGGGACCGGAAGCCAGCGGCAACAACTTCCGGCGGG has an ETS1 binding intensity of 23100.
Sequence GCTGCAACTTCCGGTGCGCTAGCCGGAAACGCGGGT has an ETS1 binding intensity of 78200.
With AAAGCGCATTGCGGATGGCAATTCCGGTGCGTCATT the ETS1 binding intensity was 732.
With TGCCCTGCCTGCTTCCTCCCTTCCTTTCAACCCCAA the ETS1 binding intensity was 2350.
For CGGGACAGGAAGTGTGGACAGGCTCCTTCCTGTTTG, the ETS1 binding intensity was 15000.
CTCTTGGCAACATCCGGTCACATCCCCTCCGCTATT gave an ETS1 binding intensity of 60900.
For ACCAGGGCTGCTTCCTCACATTTCCGGTCCTGAAAA, the ETS1 binding intensity was 27700.
CGCCATACCTGGCTTCCGCTTCCGGTGGCTTCTCGT was tested, and the ETS1 binding intensity was 28200.
GGATCAGGAAGTCACGACATGGCGACCATCCTGGCT gave an ETS1 binding intensity of 1720.
Sequence GGTGCTCACGGATGCTACGCTTGTTCCTGTCTCCTC has an ETS1 binding intensity of 370.
In the case of GAGGCGCTTCCTCAGTTGGACTCCACTTCCTCTCCG, the ETS1 binding intensity is reported as 4590.
TGGTAACAGGCATTTCCGGTTTCCGGCCGGCTCCCT was tested, and the ETS1 binding intensity was 61800.
For GAGCGGAAGTGGAAAAGACTAACTTCCGGCCTCGGG, the ETS1 binding intensity was 30600.
Sequence GACGGACACCCGTTTCCGCTTCCGGGTCACGCTTCT has an ETS1 binding intensity of 20900.
GCACCAAGGGAAGTGGTTAAAACAGGAAGACCCGCT gave an ETS1 binding intensity of 919.
Sequence CGCTGCTTCCGGGTCTCGGCAAGCACTTCCGGGGTG has an ETS1 binding intensity of 30400.
For CAACCGAAAACATCCCGTGCCGGAAGCGCGTCATCG, the ETS1 binding intensity was 4780.
ATGCAGAAAGTGGGAAGTGAGGAAATGAGGGCAGCG gave an ETS1 binding intensity of 232.
GCCCGAGCCGCTTCCGGGTACTTCCGGCGGCCGCGG showed an ETS1 binding intensity of 39600.
Sequence GGAGGAGGCGGAGGAAACCCGGAAAAGGGGCCGCGC has an ETS1 binding intensity of 382.
In the case of TGAATGCTGTCATTTCCGCTTCCGCCTCCTTCTTTC, the ETS1 binding intensity is reported as 26500.
Sequence ACCGCCCGGAAGTGACGCGCCCGCGCATCCGGCCAC has an ETS1 binding intensity of 19800.
ACAGCTTCCGGTTTTGCAAGACAATGCTTCCTTCTC gave an ETS1 binding intensity of 87800.
With CGAGGCGGTCGCGGAAGTAGAGGAAGCCTTCGCGGT the ETS1 binding intensity was 686.
With CGGGGCTCCCGGAAGCCGCCCCTTCCGCCAGCTTGC the ETS1 binding intensity was 4520.
AGGCAGGAAGTACCGCCTGATGCTCAGCTTCCGCTG showed an ETS1 binding intensity of 9880.
With GGTTGGTGATTGGCAGGATCCTGGTATCCGCTAACA the ETS1 binding intensity was 278.
TGTGATTTTCCATCCTGCCATTTCCTGGCACCCAGA was tested, and the ETS1 binding intensity was 4620.
ATCTCACCTTCCTGGTGTCTGGGCTTCCGCAGCTTC showed an ETS1 binding intensity of 662.
Work on GCACCCGGAAGCCGCTTGCGGGCTCCCGGAAGCGGC yielded an ETS1 binding intensity of 8720.
CGGGAGCAGCGGAAGTCATTAACATCCGCGGTTGTG showed an ETS1 binding intensity of 12500.
In the case of TATTCAAAGCCCACTTCCTTCCTGTAGCATTCATTC, the ETS1 binding intensity is reported as 6220.
GCCGGCGAGCGGAAGAGGCTGCAGGAAGGCCGGCCC was tested, and the ETS1 binding intensity was 3170.
Sequence GAGACGGGACTTCCGGCTCCCGGGGAAGTCCCGCCC has an ETS1 binding intensity of 53500.
In the case of GGTCCGGAAACGGGACAGAAGGCCCACCTTCCTCCC, the ETS1 binding intensity is reported as 8480.
In the case of CAACTTGTCGGAGCGGAACTTCCGGCGTCCTCCCTG, the ETS1 binding intensity is reported as 22800.
CTGATAGGGGAAGTGGGAGTTGACAGGATGGTTTAA was tested, and the ETS1 binding intensity was 424.
AACGTCCAGGAGGAAGTCAATTTCCTGGCCCTCAAT showed an ETS1 binding intensity of 5100.
Work on TGACAAGAGCCGGAACCGTCACTTCCGGCGGCGCGG yielded an ETS1 binding intensity of 24700.
For CCAAGCTGGTTTCCTCTCCGGTTTCCTCCGGGGTGG, the ETS1 binding intensity was 3800.
In the case of ACTTGACATTTCCTGCCTCCTGTTTCCTCATCACTC, the ETS1 binding intensity is reported as 22500.
In the case of TTCCTCAGGGAAGTTCGGGTGAGAGGAAGTGCCTGC, the ETS1 binding intensity is reported as 228.
Work on TTCCGACCGGAAGTGAGAAGAGGAGGAAGTTGGCTG yielded an ETS1 binding intensity of 64200.
TGCCCGGCTTCCGGGTGGCTGCGCGGAAGCGCGGTG was tested, and the ETS1 binding intensity was 20900.
GGACCGGAAGTGCCTCCTGCGGAGGCAGGAAGTCCC was tested, and the ETS1 binding intensity was 58700.
Work on CTGACCTGCTTCCTCATGGTTGTTTCCTGCCTATTG yielded an ETS1 binding intensity of 3740.
AGCCTTTGTATTTCCTTTCAGAGGAAACCCCAATGC was tested, and the ETS1 binding intensity was 5570.
GCCGGAGACTAGCTTCCGCTTCCGGTGTGAGCGGCC was tested, and the ETS1 binding intensity was 26200.
GCAGAAGGGAGGAAGAAGCAGGCGGAAGCAGCCGGT showed an ETS1 binding intensity of 522.
TGAGCGCCGTGCCTTCCGGGTTCCGCCCTCCTGGGT showed an ETS1 binding intensity of 1430.
Work on TTCTTGGCCACATCCGTCTCCCGGAACTGCTCCTTC yielded an ETS1 binding intensity of 8980.
Work on ACAGCATCCGGAGCGCCGACGCGGGACCGGAAGTGA yielded an ETS1 binding intensity of 26000.
Work on CGGCCCTTCCATTTCCTGCCTTCCTGCCTGCATTTG yielded an ETS1 binding intensity of 24200.
Sequence GCCCACATCCGGCCCCTCCTTGCCCCGGAACCTCCT has an ETS1 binding intensity of 70100.
TCGGACCGGAAGGAGTTGTTGGCGCTTCCGGTGGCC was tested, and the ETS1 binding intensity was 15900.
With AGATCGCTGGCTTCCTGTGTTTTTCCTGGACTCAGG the ETS1 binding intensity was 14800.
CGGGCACTTCCGGCGCGAACCGCTACTTCCGGTGCG gave an ETS1 binding intensity of 95900.
Sequence GACACAACTTCCGGCTTCTGGCGGCGGAAGAGGACA has an ETS1 binding intensity of 90100.
In the case of TCCTGCCTCAGGATGCCGGGGGAGGAAGAGGAGCGG, the ETS1 binding intensity is reported as 258.
GGACTTCCCAACTAGACAGACCAAATGAGGAAGTTG gave an ETS1 binding intensity of 880.
